BLM inh: Bloom syndrome helicase (human) inhibition; P54132; recombinant BLM DNA unwinding, fluorescence dequenching; Potency, µM (top dose mostly 56.1 µM), for the others: at the highest dose activity change, negative = inhibition, usual class: inhibitors; actives 0.2% (n = 350,000); AID 2528;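 also: potency is read from the fitted curve at half-maximal effect; plate controls were vehicle for no effect and no enzyme for full effect; nearly all actives have a fitted effect of over 35% in size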
GCN5L2 inh: blocks human GCN5L2 histone acetyltransferase; actives 0.21% (n = 390,000); AID 504327; GCN5L2 HAT assay, ThioGlo1 CoA-SH fluorescence; Potency, µM (titrated, usually from 58.9 µM), without a hit: at the highest dose activity change, negative = inhibition, usual class: inhibitors; also: potency is read from the fitted curve at half-maximal effect
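ThioGlo1-coupled HAT assay: 20nM GCN5L2, 70uM acetyl-CoA, 75uM H3(1-25) peptide, pH 7.5. Fluorescence read at 340/540nm at start and after 20 min at room temperature.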
RECQ1 inh: RECQ1 (human) helicase inhibition; RECQ1 DNA unwinding, red fluorescence kinetic read; P46063; Potency, µM (top dose mostly 57.3 µM), inactives show at the top dose activity, negative = inhibition, hits mostly inhibitors; actives 0.54% (n = 240,000);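 also: potency is read from the fitted curve at half-maximal effect; plate controls were vehicle for no effect and no enzyme for full effect; nearly all actives have a fitted effect of over 30% in size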
Target sequence (P46063 whole entry, looked up): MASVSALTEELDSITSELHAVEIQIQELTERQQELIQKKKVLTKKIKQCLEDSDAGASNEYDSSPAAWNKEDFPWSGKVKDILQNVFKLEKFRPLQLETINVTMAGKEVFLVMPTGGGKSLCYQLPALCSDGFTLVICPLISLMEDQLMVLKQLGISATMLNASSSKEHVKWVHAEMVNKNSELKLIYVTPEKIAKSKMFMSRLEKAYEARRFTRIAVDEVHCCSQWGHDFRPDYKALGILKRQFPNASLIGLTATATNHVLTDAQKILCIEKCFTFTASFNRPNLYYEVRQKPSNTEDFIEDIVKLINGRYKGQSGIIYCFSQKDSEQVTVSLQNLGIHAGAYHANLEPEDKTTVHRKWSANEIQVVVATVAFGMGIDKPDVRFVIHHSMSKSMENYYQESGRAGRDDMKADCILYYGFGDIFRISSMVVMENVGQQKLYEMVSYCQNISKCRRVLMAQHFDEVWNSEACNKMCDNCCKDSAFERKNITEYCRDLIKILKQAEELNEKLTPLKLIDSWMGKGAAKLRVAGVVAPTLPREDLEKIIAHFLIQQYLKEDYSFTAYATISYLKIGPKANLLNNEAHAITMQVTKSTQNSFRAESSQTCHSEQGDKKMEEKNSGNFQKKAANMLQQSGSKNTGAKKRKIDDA
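50 nM RECQ1T1 preincubated 15 min with compound in Tris pH 8.0 buffer with MgCl2, DTT, Tween-20 and 2.5 ug/ml poly(dI-dC); started with 200 nM TAMRA/BHQ-2 forked duplex and 2 mM ATP. Unwinding read as fluorescence (525/598 nm), two reads 2 h apart.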
FEN1 inhibitor: inhibitors of human flap endonuclease 1 | P39748 | Recombinant FEN1 flap cleavage, fluorescence, 15 min | Potency, µM (titrated, usually from 114 µM), without a hit: at the highest dose activity change, negative = inhibition, usual class: inhibitors | actives 0.35% (n = 390,000); also: potency is read from the fitted curve at half-maximal effect; nearly all actives have a fitted effect of over 65% in size
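Recombinant FEN1 (10 nM) was preincubated with pin-transferred compounds for 15 min at room temperature, then flap DNA substrate (50 nM final) was added. Plates were read at 0 and 15 min, and normalized concentration–response data were fitted to a four-parameter Hill equation.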
PI5P4K alpha inh: blocks human PI5P4K alpha kinase activity. P48426. PI5P4Kalpha enzyme, ADP-Glo luminescence, 60 min; stronger effect = lower value. max response, %. actives 1.2% (n = 330,000). AID 652105; active = max response of -50% or lower; inconclusive = between -30% and -50%; inactive = -30% or higher; also: value at the top dose of about 77 µM
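Luminescence from ADP-Glo served as readout of PI5P4Kalpha activity in a qHTS format. Reaction: enzyme, substrate, compound, ATP at 5 microM final, 60 min at RT.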
APE1 inh: APE1 (human) endonuclease inhibition. AID 2517. recombinant APE1, TAMRA/BHQ-2 abasic DNA cleavage fluorescence. Potency, µM (highest dose often 65.8 µM), for the others: top-dose activity change, negative = inhibition, hits mostly inhibitors. actives 0.35% (n = 350,000). P27695;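 also: potency is read from the fitted curve at half-maximal effect; plate controls were vehicle for no effect and reference inhibitor for full effect; nearly all actives have a fitted effect of over 55% in size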
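APE1 at 0.75 nM preincubated 15 min at room temperature with compound. Reaction then started with 50 nM double-stranded THF-abasic substrate labelled with TAMRA/BHQ-2, and 525/598 nm fluorescence read kinetically. Activity taken as third-minus-first read difference, normalized to DMSO and NSC13755 controls.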
* marks the source's active call; other numbers are inactive results; i = inactive; ? = inconclusive; · = not tested or not shown. Hits are enriched below; roughly 1.5% of the tested compounds scored in any of these assays. Unless noted, calls follow the shape of the dose curve; as a rule, active = well fitted curve in the direction sought with a large enough effect; inconclusive = small, poorly fitted or top-dose-only effect, or another doubt; inactive = no such curve, though single readings can be large; an effect the other way counts as inactive or inconclusive. Unless noted, % is scaled to controls: 0 for no effect and ±100 for the full control effect.

SMILES	BLM inh	GCN5L2 inh	RECQ1 inh	FEN1 inhibitor	PI5P4K alpha inh	APE1 inh
COc1ccc(NC(=O)CN2C(=O)S/C(=C/c3cccn3-c3ccc(C(=O)O)cc3)C2=O)cc1	?	?	·	·	·	1.7µM*
Cc1ccc(S(=O)(=O)N(CC(=O)O)Cc2ccco2)cc1	-3%	0%	-19%	-16%	-21	14µM*
O=C(Cc1cccc2ccccc12)NO	·	·	·	-2%	·	·
CC(C)C(N)C(=O)O (stereo not drawn)	·	-8%	-11%	·	·	-2%
CCOC(=O)Nc1sc(C)nc1-c1ccccc1	2%	0%	i	-1%	·	1%
CCCC(=O)Nc1ccc(NC(=O)c2ccccc2OC)cn1	2%	2.2µM*	i	1%	4	3%
CC(=O)Nc1ccn(C2OC(C(COC(C)=O)NC(=O)C(C)NC(=O)OC(C)(C)C)C(OC(C)=O)C2OC(C)=O)c(=O)n1 (stereo not drawn)	-1%	·	i	4%	·	15%
COc1ccc(C2=Nn3c(nnc3-c3ccccc3O)SC2)c(OC)c1	-3%	·	-10%	·	·	-3%
COc1ccccc1N1CCN(C(CNC(=O)C(=O)NCCc2ccccc2)c2cccnc2)CC1 (stereo not drawn)	0%	1%	·	?	·	·
C/C(=C\COc1c2ccoc2cc2oc(=O)ccc12)CCC(O)C(C)(C)O (stereo not drawn)	-8%	30%	4%	·	·	16%
CSC1=NSC2=NC(=O)/C(=C/c3coc4ccccc4c3=O)C(=N)N12	-15%	-15%	-19%	79µM*	-61*	-5%
COc1ccc(Cl)cc1NC(=O)c1cc2c(=O)n3ccccc3nc2s1	?	35µM*	·	?	·	·
C=CCOc1c(Br)cc(/C=C2\SC(=Nc3ccccc3)NC2=O)cc1OC	-10%	-1%	·	-2%	-16	22%
CCOC(=O)C1=C(C)N(CCCC(=O)O)C(=O)NC1c1ccc(Cl)cc1 (stereo not drawn)	0%	1%	·	1%	-93*	2%
C=C1C=C(C(F)F)n2ncc(C(=O)Nc3ccc(N(CC)CC)cc3)c2N1	·	·	·	-3%	·	·
CCOc1ccccc1-c1c2cc(O)c(=O)cc-2oc2cc(O)c(O)cc12	10µM*	1%	-5%	20µM*	-55*	-2%
CCOC(=O)C(=C1Nc2ccccc2N1)n1c(-c2ccco2)nc2ccccc21	·	·	·	·	-66*	·
CN=C1S/C(=C\c2ccc(O)c(Br)c2)C(=O)N1C	-2%	-2%	·	-23%	-79*	41%
CC(=O)OC[C@]12CC[C@H]3[C@@](C)(CC[C@H]4C(C)(C)CCC[C@]34C)[C@@H]1C[C@@H](C1=CC(=O)O[C@@H]1OC(C)=O)O2	·	-1%	·	·	·	6%
Cc1cccc(OCc2ccc(-c3nc(C#N)c(NCc4cccnc4)o3)o2)c1	-8%	-19%	·	-22%	·	·
CCOC(=O)/C=C1\SCC(=O)N1CC(=O)c1ccc[nH]1	?	-4%	-22%	-2%	-53*	?
Cc1cccc(-c2cc3nc(C)cc(NCCCN(C)C)n3n2)c1	-1%	-1%	6%	-22%	·	-7%
O=C(CSc1ccc(-c2ccco2)nn1)c1ccc(F)cc1	-8%	-16%	4%	?	-69*	-8%
CCOC1=C/C(=C/c2c(N)n3nc(-c4ccccc4)sc3nc2=O)C=CC1=O	-23%	-9%	-3%	-29%	-83*	-8%
Cc1cccc2c1c1ccc3c(c1n2C)C(=O)C=CC3=O	-20%	-19%	3%	?	-73*	?
SMILES	BLM inh	GCN5L2 inh	RECQ1 inh	FEN1 inhibitor	PI5P4K alpha inh	APE1 inh
CC(C)c1ccc(Cn2cnc3c(cnn3C(C)(C)C)c2=O)cc1	·	·	·	-18%	·	-12%
O=C(N/N=C/c1ccc[nH]1)c1ccc(COc2cccc3cccnc23)cc1	-5%	-11%	i	-6%	-6	6%
c1ccc(-c2[nH]ncc2-c2ccnc3ccccc23)nc1	2%	12%	-21%	·	·	-2%
COC(=O)/C=C/COc1ccccc1[N+](=O)[O-]	1%	-14%	-3%	?	-67*	-4%
CC(C)(C)c1csc(NC(=O)c2ccncc2)n1	-7%	2%	-4%	4%	-5	0%
COc1ccc(C(=O)NNC(=O)c2ccccn2)cc1	6%	-4%	-5%	-3%	-57*	2%

From PubChem
